Counter-ions that a name gives are not always drawn. ± gives the standard deviation of the averaged measurements.
system: MDA-MB-231; assay: cell viability relative to vehicle unstimulated control (fraction); higher = more viable cells; conditions: pre-treatment time: 18 h then 24 h IFNg/TNF
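Further: viability of the cells left after supernatant collection, read with Deep Blue dye added for 4 h, as absorbance at 570 nm minus 600 nm.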

Row | Structure (SMILES) | cell viability
1 | C[C@@H]1CC[C@]2(C(=O)O)CC[C@]3(C)C(=CC[C@@H]4[C@@]5(C)CC[C@H](O)[C@@](C)(CO)[C@@H]5CC[C@]43C)[C@@H]2[C@]1(C)O [Rotundic acid] (compound dose: 10 uM) | 0.8829 ± 0.0033
2 | C/C=C1/[C@H](O[C@@H]2O[C@H](CO)[C@@H](O)[C@H](O)[C@H]2O)OC=C(C(=O)OC)[C@H]1CC(=O)OCCc1ccc(O)c(O)c1 [Oleuropein] (compound dose: 10 uM) | 0.978 ± 0.075
3 | CC1(C)O[C@H]2CC(=O)OC[C@]23[C@H]2CC[C@@]4(C)[C@H](c5ccoc5)OC(=O)[C@H]5O[C@]54[C@]2(C)C(=O)C[C@@H]13 [Limonin] (compound dose: 10 uM) | 0.9819 ± 0.0068
4 | COC(=O)C1=CO[C@@H](O[C@@H]2O[C@H](CO)[C@@H](O)[C@H](O)[C@H]2O)[C@H]2[C@@H]1[C@H](O)C[C@]2(C)OC(C)=O [Barlerin] (compound dose: 10 uM) | 1.01 ± 0.02
5 | COC(=O)C1=CC[C@@]23CC[C@@H]([C@@](C)(/C=C/C=C(\C)C(=O)O)OC2=O)[C@@]3(O)CC1 [Pseudolaric Acid C] (compound dose: 10 uM) | 0.927 ± 0.094
6 | CC1=CC[C@@](O)(C(C)C)CC1 [Terpinen-4-ol] (compound dose: 10 uM) | 1.12 ± 0.0039
7 | CC(C)=CCC[C@@](C)(O)[C@H]1CC[C@]2(C)[C@@H]1[C@H](O)C[C@@H]1[C@@]3(C)CC[C@H](O[C@@H]4O[C@H](CO)[C@@H](O)[C@H](O)[C@H]4O[C@@H]4O[C@H](CO)[C@@H](O)[C@H](O)[C@H]4O[C@@H]4OC[C@@H](O)[C@H](O)[C@H]4O)C(C)(C)[C@@H]3CC[C@]12C [Notoginsenoside Ft1] (compound dose: 2 uM) | 0.899 ± 0.026
8 | CC12CCC(CC1=O)C2(C)C (stereo not drawn) [(+)-Camphor] (compound dose: 10 uM) | 1 ± 0.016
9 | CC1(C)C2CC=C(C=O)C1C2 (single isomer, unassigned; (-)) [(-)-Myrtenal] (compound dose: 10 uM) | 0.988 ± 0.056
10 | C=C(C)C1CC=C(C)[C@@H](O)C1 (stereo partly drawn) [Carveol] (compound dose: 10 uM) | 1.07 ± 0.081
11 | CC1(C)[C@@H](O)CC[C@]2(C)[C@H]3CC=C4[C@@H]5C[C@@]6(C)C[C@H](OC6=O)[C@]5(C)CC[C@@]4(C)[C@]3(C)CC[C@@H]12 [Wilforlide A] (compound dose: 2 uM) | 0.877 ± 0.047
12 | COc1ccc2c3c1O[C@H]1C[C@@H](O)C=C[C@@]31CCN(C)C2 [Galantamine hydrobromide] (compound dose: 10 uM) | 1.04
13 | CCOC(=O)/C=C/c1ccccc1 [Ethyl cinnamate] (compound dose: 10 uM) | 0.988 ± 0.085
14 | C[C@H](CC(=O)C[C@@H](C)[C@H]1C[C@H](O)[C@@]2(C)C3=C(C(=O)C[C@]12C)[C@@]1(C)CCC(=O)C(C)(C)[C@@H]1C[C@@H]3O)C(=O)O [Ganoderic acid A] (compound dose: 10 uM) | 0.889 ± 0.073
15 | C[C@@H]1CC[C@]2(C(=O)O)CC[C@]3(C)C(=CCC4[C@@]5(C)CC[C@H](O[C@@H]6OC[C@H](O)[C@H](O)[C@H]6O)C(C)(C)C5CC[C@]43C)[C@@H]2[C@]1(C)O (stereo partly drawn) [Ziyuglycoside II] (compound dose: 10 uM) | 0.934 ± 0.014
16 | CCCCCCCCCC(=O)O[C@@H]1[C@@H](C)[C@@]2(O)[C@@H](C=C(COC(=O)Cc3ccc(O)c(OC)c3)C[C@]3(O)C(=O)C(C)=C[C@@H]23)[C@@H]2C(C)(C)[C@]12OC(=O)CCCCCCCCC [Phorbol 12,13-didecanoate 20-homovanillate] (compound dose: 10 uM) | 1 ± 0.024
17 | OCC1=C[C@@H](O)[C@@H]2C=CO[C@@H](O[C@@H]3O[C@H](CO)[C@@H](O)[C@H](O)[C@H]3O)[C@H]12 [Aucubin] (compound dose: 10 uM) | 1.01 ± 0.02
18 | CC(C)=CCC[C@H](C)CC=O [(S)-(-)-Citronellal] (compound dose: 10 uM) | 1.04 ± 0.05
19 | CC(CC(=O)C[C@@H](C)[C@H]1CC(=O)[C@@]2(C)C3=C(C(=O)[C@@H](O)[C@]12C)[C@@]1(C)CC[C@H](O)C(C)(C)[C@@H]1C[C@@H]3O)C(=O)O (stereo partly drawn) [Ganoderic acid G] (compound dose: 10 uM) | 1.1 ± 0.058

Row | Structure (SMILES) | cell viability
20 | CC(C)=CCC/C(C)=C/CC/C(C)=C/CC/C=C(\C)CC/C=C(\C)CCC=C(C)C [Squalene] (compound dose: 10 uM) | 0.914 ± 0.13
21 | C=C1CC[C@@H]2[C@](C)(CO[C@@H]3O[C@H](CO)[C@@H](O)[C@H](O)[C@H]3O)CCC[C@@]2(C)[C@@H]1CCC1=CCOC1=O [Neoandrographolide] (compound dose: 10 uM) | 0.953 ± 0.034
22 | O[C@H]1[C@H]2c3cc4c(cc3CN3CC[C@H](C[C@@H]1O)[C@H]23)OCO4 [Dihydrolycorine] (compound dose: 10 uM) | 0.961 ± 0.041
23 | COc1cc2ccc(=O)oc2cc1O[C@@H]1O[C@H](CO)[C@@H](O)[C@H](O)[C@H]1O [Scopolin] (compound dose: 10 uM) | 1.015 ± 0.0034
24 | C[C@@H]1O[C@@H](O[C@H]2[C@H](O)[C@@H](O)[C@H](OC[C@H]3O[C@@H](OC(=O)[C@]45CCC(C)(C)C[C@H]4C4=CC[C@@H]6[C@@]7(C)CC[C@H](O[C@@H]8OC[C@H](O)[C@H](O)[C@H]8O)[C@@](C)(CO)[C@@H]7CC[C@@]6(C)[C@]4(C)CC5)[C@H](O)[C@@H](O)[C@@H]3O)O[C@@H]2CO)[C@H](O)[C@H](O)[C@H]1O [Cauloside D] (compound dose: 10 uM) | 0.997 ± 0.083
25 | COC(=O)[C@@]1(C)CC[C@]2(C(=O)O)CC[C@]3(C)C(=CC[C@@H]4[C@@]5(C)C[C@H](O)[C@H](O)[C@@](C)(CO)[C@@H]5CC[C@]43C)[C@@H]2C1 [Phytolaccagenin] (compound dose: 10 uM) | 0.924 ± 0.049
26 | CC(C)=CCC/C(C)=C/C=O [Citral] (compound dose: 10 uM) | 0.922 ± 0.019
27 | C[C@@]12C[C@H](c3ccoc3)O[C@@]13C[C@H](OC3=O)[C@H]1[C@H]2C[C@@H]2C[C@H]1C(=O)O2 [Diosbulbin B] (compound dose: 10 uM) | 0.78 ± 0.24
28 | CC12CCC(CC1)C(C)(C)O2 [1,8-cineole] (compound dose: 10 uM) | 0.978 ± 0.067
29 | C[C@H](CC[C@@H](O[C@@H]1O[C@H](CO[C@@H]2O[C@H](CO)[C@@H](O)[C@H](O)[C@H]2O)[C@@H](O)[C@H](O)[C@H]1O)C(C)(C)O)[C@H]1CC[C@@]2(C)[C@@H]3CC=C4[C@@H](CC[C@H](O[C@@H]5O[C@H](CO)[C@@H](O)[C@H](O)[C@H]5O)C4(C)C)[C@]3(C)[C@H](O)C[C@]12C [Mogroside III] (compound dose: 10 uM) | 0.857 ± 0.018
30 | CC1C(=O)OC2C(O)C34C5CC(C(C)(C)C)C36C(OC(=O)C6O)OC4(C(=O)O5)C12O (stereo not drawn) [Ginkgolide B] (compound dose: 10 uM) | 0.9 ± 0.12
31 | O=C(O)C1=CO[C@@H](O[C@@H]2O[C@H](CO)[C@@H](O)[C@H](O)[C@H]2O)[C@H]2[C@@H]1C=C[C@]2(O)CO [Monotropein] (compound dose: 10 uM) | 0.866 ± 0.046
32 | CC(=O)O[C@H]1CC(=O)OC(C)(C)[C@@H]2CC(=O)[C@]3(C)[C@H](CC[C@@]4(C)[C@@H](c5ccoc5)OC(=O)[C@H]5O[C@]543)[C@@]12C [Nomilin] (compound dose: 10 uM) | 1.03 ± 0.023
33 | CC1(C(=O)O)CCC2(C)CCC3(C)C(=CC(=O)C4C5(C)CCC(O)C(C)(C)C5CCC43C)C2C1 (stereo not drawn) [18β-Glycyrrhetinic acid] (compound dose: 10 uM) | 1.02 ± 0.17
34 | C=C1CC[C@@H]2[C@](C)(CO)[C@H](O)CC[C@@]2(C)[C@@H]1C/C=C1/C(=O)OC[C@H]1O [Andrographolide] (compound dose: 10 uM) | 0.98 ± 0.018
35 | C[C@H]1[C@H](C)CC[C@]2(C(=O)O)CC[C@]3(C)C(=CC[C@@H]4[C@@]5(C)CC[C@H](O)C(C)(C)[C@@H]5CC[C@]43C)[C@H]12 [3-Epiursolic Acid] (compound dose: 10 uM) | 1.02 ± 0.045
36 | CC1(C)CCCC2(C)C1CCC1(C)OCCC12 (stereo not drawn) [Ambroxide] (compound dose: 10 uM) | 0.964 ± 0.053
37 | CC1=CCC2CC1C2(C)C (stereo not drawn) [(-)-α-Pinene] (compound dose: 10 uM) | 1.01 ± 0.035
38 | CC1(C)CC[C@]2(C(=O)O[C@@H]3O[C@H](CO)[C@@H](O)[C@H](O)[C@H]3O)CC[C@]3(C)C(=CC[C@@H]4[C@@]5(C)CC[C@H](O[C@@H]6O[C@H](C(=O)O)[C@@H](O)[C@H](O)[C@H]6O[C@@H]6O[C@H](CO)[C@@H](O)[C@H](O)[C@H]6O)C(C)(C)[C@@H]5CC[C@]43C)[C@@H]2C1 [Ginsenoside Ro] (compound dose: 10 uM) | 0.928 ± 0.091

Reference: the supplement of paper PMC13094657
